Molecules are shown by their SMILES. About 83,000 compounds went through this panel and 20% of them were active in at least one assay; those are over-represented in the sample as a whole.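 Cells were grown in 96-well plates and exposed to the test compound at a single concentration for 48 hours; results are reported as percent growth, with values below 10 considered active.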 Calls of active or inactive are those of the source.

The assay deals with HL-60(TB) leukemia. Kind of assay: NCI-60 one-dose screen, 48 h (100 = growth as untreated, 0 = no growth, -100 = all killed). As to conditions: 10 µM unless noted.
For the molecule `OC1CCCN(Cc2ccccc2)C1` (stereo not given), the growth was 114% (inactive).
In the case of `C[C@@H](N)c1ccc(C(=O)Nc2ccnc3[nH]ccc23)cc1` it was 67.5% (inactive); in that of `CC(=O)NC(CCC(=O)c1ccccc1)C(=O)O` (stereo not given), 75.9% (inactive).
The figure for `O=C(CCCOc1ccc(Br)cc1)Nc1ncc(Cc2ccc(F)cc2)s1` is 34.7% (inactive).
Take `O=[N+]([O-])c1ccc(-c2ncc(-c3ccc(Br)cc3)o2)cc1`: the growth was 76.6% (inactive).
For `O=C1C=CC(=O)N1c1ccccc1N1C(=O)C=CC1=O`, the growth is 31.7% (inactive).
In the case of `CCN(CC)CCCC(C)Nc1cnc(C(=O)Nc2cccc3ccc(OC)nc23)cn1` (stereo not given) it was 72.4% (inactive).
On to `CCCCCCCCCCOC(=O)c1nn(C(C)=O)c2cc(C)c(C)cc12`, for which the growth is 101% (inactive).
Consider `Nc1nc(-c2ccccc2)cs1`, for which the growth is 115% (inactive).
The figure for `COC(=O)c1c2c(c(C)[n+]([O-])c1C)C(=O)C(NCc1cccc(OC)c1)=CC2=O` is -52.2% (active); for `COc1cc(C2c3cc4c(cc3C3OC(=O)C2C3CO)OCO4)cc(OC)c1OC` (stereo not given) it is -17.2% (active); for `c1ccc(CCCCc2ccc3ccccc3n2)cc1` it is 102% (inactive).
As to `O=C(Nc1cccc(N=Cc2c(O)ccc3ccccc23)c1)c1ccccc1`, the growth was 109% (inactive).
Take `COc1cc(N2CCC(N3CCN(C)CC3)CC2)ccc1Nc1ncnc(Nc2ccccc2S(=O)(=O)C(C)C)n1`: the growth is 102% (inactive).
In the case of `Cc1ccc(C(=O)NCCCNc2nccc(-n3ccc4cccnc43)n2)cc1`, the growth was 105% (inactive).
For `COC(=O)c1ccc2[nH]c(O)c(C(=Nc3ccc(N(C)C(=O)CN4CCN(C)CC4)cc3)c3ccc(CCO)cc3)c2c1`, the growth is 7.24% (active).
With `FCOC(C(F)(F)F)C(F)(F)F`, the growth was 96.1% (inactive).
For the molecule `c1ccc2c(c1)Cc1ccccc1N2CCN1CCCCC1`, the growth was 85.1% (inactive).
`O=C(C[Si](CC(=O)c1cccc(C(F)(F)F)c1)CC(=O)c1cccc(C(F)(F)F)c1)c1cccc(C(F)(F)F)c1`: the growth is -40.8% (active).
With `NC(N)=NS(=O)(=O)c1ccc(NC2=C(I)C(=O)c3ncccc3C2=O)cc1`, the growth is 99.2% (inactive).
Regarding `Cn1ccc(Nc2nccc(Oc3ccc(C(=O)Nc4cccc(F)c4)c(Cl)c3)n2)c1`, the growth was 95.4% (inactive).
Turning to `O=C1CCC/C=C\C[C@H]2C=C(Cl)C(=O)/C2=C/C[C@H](CCCCC(F)(F)F)OC(=O)CCC/C=C\C[C@H]2C=C(Cl)C(=O)/C2=C/C[C@H](CCCCC(F)(F)F)O1`, the growth was -16.5% [7.5 µM] (active).
With `COc1ccc(C2=NC(=O)NC2c2ccc(OC)cc2)cc1` (stereo not given), the growth is 61.2% (inactive).
`CC(C)OC(=O)Nc1cc(F)ccc1F`: the growth was 94.7% (inactive).
The figure for `NC(=N\N=C/c1ccc(O)cc1)/C(N)=N\N=C/c1ccc(O)cc1` is 25.9% (inactive); for `COc1ccc(/C(C#N)=C/c2cc(OC)c(OC)c(OC)c2)cc1` it is 14.8% (inactive); for `COc1ccc(/C=C/C(=O)c2cc(OC)c(OC)c(OC)c2)cc1OCC(=O)Nc1nc2ccc(OC(F)(F)F)cc2s1` it is 6.61% (active).
In the case of `Cc1ccc(NC(=O)c2cc(-c3nc4ccccc4s3)c(=O)n(NS(=O)(=O)c3ccc(Cl)cc3)c2N)cc1` it was 101% (inactive); in that of `O=c1cc(-c2ccccc2)[nH]c2ncc(-c3ccc(F)cc3)n12`, 18.9% (inactive); in that of `O=C(/C(=C/c1cccc([N+](=O)[O-])c1)c1ccccc1)c1ccccc1`, 10.6% (inactive).
Take `Cc1cc(N(CCNc2ccnc3cc(Cl)ccc23)Cc2ccc3c(c2)OCO3)nc(N2CCN(C)CC2)n1`: the growth was -57.8% (active).
Consider `O=C(Nc1ccc2c(c1)OCCO2)C(=O)c1c[nH]c2ccccc12`, for which the growth is 13.7% (inactive).
As for `C(=Nc1ccc(-c2ccc(N=Cc3ccccc3)cc2)cc1)c1ccccc1`, the growth was 107% (inactive).
With `OC(COc1ccccc1Cl)CN1CCN(c2cccc(Cl)c2)CC1` (stereo not given), the growth was 112% (inactive).
As to `O=C(CSc1nc(-c2ccccc2)cc(=O)[nH]1)Nc1nc(-c2ccccc2)cs1`, the growth is 95.7% (inactive).
Regarding `NC(=O)C1CCCN(Cc2c[nH]c3ccccc23)C1` (stereo not given), the growth was 102% (inactive).
In the case of `O=C1CNCCN1` it was 99.5% (inactive).
The figure for `COc1ccc(Nc2ncc(Br)c(NCCCNC(=O)c3cccs3)n2)cc1` is 17.7% (inactive); for `Cn1cc(-c2nonc2-c2cn(C)c3ccc(Br)cc23)c2ccccc21` it is -18.9% (active).
In the case of `C[N+](C)(CCCCCC[N+](C)(C)C1c2ccccc2-c2ccccc21)C1c2ccccc2-c2ccccc21`, the growth was 85.7% (inactive).

The values above are taken from PubChem BioAssay (NCI).
